Assay outcomes (PubChem BioAssay)
Methyltransferases = Primary Screen for Target Class Profiling of Small Molecule Inhibitors of Methyltransferases; actives 3.9% (n = 25,000); calls only at 40 µM; purified enzyme, MTase-Glo SAH luminescence; stronger effect = lower value; call rule not given here
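Each enzyme was assayed with SAM and its substrate. SAH formation detected by MTase-Glo luminescence; single-point 40 uM screen[…].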
MTase-Glo ctr = counter-screen for methyltransferase inhibitors: coupling enzymes without methyltransferase | shares compounds with Methyltransferases | MTase-Glo coupled enzymes, SAH conversion luminescence, no MTase | Potency, µM (titrated, usually from 57.3 µM), for inactives: at the highest dose activity change, negative = inhibition, actives largely listed as inhibitors | actives 6% (n = 180); active means well fitted inhibition curve with a large enough effect; inconclusive means small, poorly fitted or top-dose-only effect; further: potency means the concentration at half of the fitted maximal effect
* marks the source's active call; other numbers are inactive results; i = inactive; ? = inconclusive; + = active, no number; [ ] = remark or other dose. Many of the other results were omitted from the sample, so hits are more common in it than they were. On the % scale 0 is the no-effect control and ±100 the full control effect.

SMILES	Methyltransferases	others
CCc1ccc(NC(=O)c2sc(=S)n3c2[nH]c(=O)c2cc(Cl)ccc23)cc1	i
COc1cccc(Nc2cc3c(cn2)CN(Cc2cccnc2)CCN3)c1	+	MTase-Glo ctr=-5%[85.7 µM]
Cc1ccc(C)c(N2C(=O)c3cc(C(C)(C)C)nn3CC2(C)C(=O)NC2CCCCC2)c1 (configuration not stated)	i
CC(C)NC(=O)c1ccc2c(=O)n(C3CC3)c3nn(CC(=O)Nc4cccc(Cl)c4)c(=O)n3c2c1	i
O=S(=O)(Nc1ccc(F)cc1)c1ccc2[nH]c3c(c2c1)CCCC3	i
CC(CCc1ccc(O)cc1)O[C@@H]1O[C@H](CO[C@@H]2OC(CO)[C@H](O)[C@H]2O)[C@@H](O)[C@H](O)[C@H]1O (some centres not stated)	i
O=C(Nc1ccc2c(N3CCCCC3)ncnc2c1)c1ccccc1C(F)(F)F	+	MTase-Glo ctr=1.7µM*
CCc1cc2c(cc3n2CC(C)(C(=O)NC2CCCCC2)N(Cc2ccccc2C)C3=O)s1 (configuration not stated)	i
CC1(C)CC[C@]2(C(=O)O[C@@H]3O[C@H](CO)[C@@H](O)[C@H](O)[C@H]3O)CC[C@]3(C)C(=CCC4[C@@]5(C)C[C@@H](O)[C@H](O)[C@@](C)(CO)C5CC[C@]43C)C2[C@@H]1O (some centres not stated)	+
CCCSCCCNC(=O)c1cc2n(n1)CC(C)(C(=O)NC1CCCCCC1)N(C)C2=O (configuration not stated)	i
Cc1ccc(NC(=O)N2CCc3c(c4ccccc4n3CC3CC3)C2)cc1	+	MTase-Glo ctr=5%
CN(Cc1cccs1)Cc1cccn1C	i
Cc1ccc(Cn2nc3n(CC(C)C)c(=O)c4ccc(C(=O)NC(C)C)cc4n3c2=O)cc1	i
COc1ccc(NC(=O)CCc2ccnc(N3CCCC3)c2)c(OC)c1	+	MTase-Glo ctr=0%
CCCNC(=O)N1Cc2c(sc3c2CCCC3)-n2cccc2C1c1cccc(C)c1 (configuration not stated)	i
OC1(Cn2ccnc2)CCN(Cc2ccccc2Cn2cccn2)CC1	+	MTase-Glo ctr=-1%
CCOC(=O)c1cc2n(n1)CC(C)(C(=O)NCc1ccccc1)N(Cc1ccccc1Br)C2=O (configuration not stated)	i
CC1(C(=O)NC2CCCCCC2)Cn2c(ccc2-c2ccco2)C(=O)N1Cc1ccc2c(c1)OCO2 (configuration not stated)	i
COc1ccc(-c2n[nH]n3c2nc(=O)c2ccc(C(=O)NCc4ccccc4)cc23)cc1	i
CC(C)Cn1c(=O)c2ccccc2n2c(CCC(=O)NCCc3c[nH]c4ccccc34)nnc12	i
CCCn1c(=O)c2ccccc2n2c(SCC(=O)NCc3cccc(OC)c3)nnc12	i
CC(C)CCNC(=O)C1(C)Cn2c(ccc2-c2ccco2)C(=O)N1Cc1ccc2c(c1)OCO2 (configuration not stated)	i
CCCN1C(=O)c2cc(C(=O)NCc3ccc(C)cc3)nn2CC1(C)C(=O)NC1CCCC1 (configuration not stated)	i
COc1ccc(NC(=O)N2CCn3cccc3C2C)c(OC)c1 (configuration not stated)	i
COc1ccc(-c2cc3c(cn2)CN(CCc2ccccc2)CCN3)cc1OC	+	MTase-Glo ctr=?
SMILES	Methyltransferases	others
O=S(=O)(c1cc(F)ccc1F)N1CCC(n2cc(CCCO)nn2)CC1	i
C/C=C(\C)C(=O)OCC1OC(OCC2OC(OC3(CO)OC(CO)C(O)C3O)C(O)C(O)C2O)C(O)C(O)C1O (configuration not stated)	i
Cc1ccc(NC(=O)N2CCN(c3nnnn3-c3ccccc3)CC2)cc1	i
CCOC(=O)CNC(=O)C1(C)Cn2c(ccc2-c2ccco2)C(=O)N1Cc1cc(OC)ccc1OC (configuration not stated)	i
COC(=O)c1ncn2c1C(=O)N(Cc1ccc(Cl)cc1)C(C)(C(=O)NC1CCCCC1)C2 (configuration not stated)	i
CC1CCC(N2C(=O)c3ccc(-c4ccco4)n3CC2(C)C(=O)NC2CCCCCC2)CC1 (configuration not stated)	i
CN1C(=O)c2cc(C(=O)NCc3cccc(Br)c3)nn2CC1(C)C(=O)NCc1ccc(F)cc1 (configuration not stated)	i
CC1CCC(NC(=O)Cn2ccc3cc(S(=O)(=O)N4CCCC4)ccc32)CC1 (configuration not stated)	i
c1ccc(CN2CCc3c(sc4ncnc(N5CCOCC5)c34)C2)cc1	+	MTase-Glo ctr=-8%
COc1ccc(S(=O)(=O)NC[C@H]2Cn3c(-c4ccc(Cl)cc4)cnc3CO2)cc1	+	MTase-Glo ctr=-2%[85.7 µM]
COC1CCN(c2cc(-c3ccsc3)nc3c(C)noc23)CC1	+	MTase-Glo ctr=-5%[85.7 µM]
CCC(C)NC(=O)c1ccc2c(=O)n(CCC(C)C)c3nn(CC(=O)N(C)c4ccccc4)c(=O)n3c2c1 (configuration not stated)	i
Cc1ccc(C)c(N2C(=O)c3cc4sccc4n3CC2(C)C(=O)NC2CCCCCC2)c1 (configuration not stated)	i
COc1ccc(C)cc1NC(=O)CCC[C@@H]1[C@H]2CCCN3CCC[C@@H](CN1C)[C@@H]23	i
CC1CCC(NC(=O)C2(C)Cn3c(cc4occc43)C(=O)N2CCc2ccc(Cl)cc2)CC1 (configuration not stated)	i
CC1CC(C)CN(CCCN2C(=O)c3nc4ccccc4n3CC2(C)C(=O)NC2CCCCCC2)C1 (configuration not stated)	i
Cn1c(=O)n(C)c2cc(S(=O)(=O)N3CCc4ccccc4C3)ccc21	i
O=c1c2ccccc2n2c(SCc3ccc(F)cc3)nnc2n1CCc1ccccc1	i
NCc1ccc(Oc2ncnc3ccccc23)cc1	i
Cc1cccc(Cn2nc(C3CCCNC3)n(-c3ccccc3)c2=O)c1 (configuration not stated)	i
Cn1c(=O)c2ccc(C(=O)NC3CCCC3)cc2n2c(=O)n(CC(=O)Nc3cccc(Cl)c3)nc12	i
CCCN1CCN(CCCNC(=O)c2cc3n(n2)CC(C)(C(=O)NC2CCCC2)N(C)C3=O)CC1 (configuration not stated)	i
O=C(NC1CCN(Cc2ccccc2)CC1)C1CCCN(c2cnc3nccnc3c2)C1 (configuration not stated)	i
Cc1cc2c(cc3n2CC(C)(C(=O)NC2CCCCCCC2)N(Cc2cccnc2)C3=O)o1 (configuration not stated)	i
CC(CCc1ccccc1)NC(=O)CCn1ccc2cc(S(=O)(=O)N3CCCCC3)ccc21 (configuration not stated)	i
SMILES	Methyltransferases	others
COCc1cc(NCCCNc2cccnc2)ncn1	+	MTase-Glo ctr=-7%
CN1CCN(CCCN2c3ccccc3Sc3ccc(C(F)(F)F)cc32)CC1	+
CCCn1c(=O)c2ccc(C(=O)NCC(C)C)cc2n2c(=O)n(Cc3cccc(F)c3)nc12	i
CN1C(=O)c2cc(C(=O)NCCCN3CCCC3)nn2CC1(C)C(=O)NCc1ccccc1 (configuration not stated)	i
O=C(Cn1nc2n(CCc3ccccc3)c(=O)c3ccccc3n2c1=O)Nc1ccc(F)cc1	i
COC(=O)c1cc2n(n1)CC(C)(C(=O)NC1CCCCC1)N(c1cccc(C)c1C)C2=O (configuration not stated)	i
Cn1c(=O)c2ccc(C(=O)NC3CCCCC3)cc2n2c(=O)n(Cc3ccc(Cl)cc3)nc12	i
COc1ccc(CNc2cc3c(cn2)CN(Cc2ccccc2)CCN3)cc1OC	+	MTase-Glo ctr=-1%[85.7 µM]
Cc1ccc(CNC(=O)CSc2nnc3n(C)c(=O)c4ccc(C(=O)NC5CCCCC5)cc4n23)cc1	i
O=C(O)COCCN1CCN(C(c2ccccc2)c2ccc(Cl)cc2)CC1 (configuration not stated)	i
